Measured values published in PubChem BioAssay (NCI).
This is part of a sample that, as a whole, favours compounds with a hit. Of some 83,000 tested, about 20% had one in any assay.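 48-hour exposure, single concentration, 96-well plates; percent growth endpoint where 0 means no net growth. Active: below 10.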 Values without a mark were called inactive. Activity calls are given as the source filed them.

Tests used:
Assay in all cases: NCI-60 one-dose screen, 48 h (100 = growth as untreated, 0 = no growth, -100 = all killed)
Settings in all cases: 10 µM unless noted
[1] = test system: DU-145 prostate
[2] = test system: K-562 leukemia
[3] = test system: MALME-3M melanoma
[4] = test system: MDA-MB-231 breast
[5] = test system: RXF 393 renal
[6] = test system: SF-268 CNS
[7] = test system: SF-295 CNS
[8] = test system: SF-539 CNS
[9] = test system: UACC-257 melanoma
[10] = test system: M14 melanoma
[11] = test system: HCT-15 colon
[12] = test system: HT29 colon
[13] = test system: SNB-75 CNS
[14] = test system: U251 CNS
[15] = test system: PC-3 prostate
[16] = test system: SK-MEL-5 melanoma
[17] = test system: UACC-62 melanoma
[18] = test system: LOX IMVI melanoma
[19] = test system: SK-MEL-28 melanoma
[20] = test system: SNB-19 CNS

## COc1ccc(NC(=O)Nc2ccc(Nc3nc(C)cc(Nc4ccc(C)cc4)n3)cc2)cc1
[1]
  growth: -95.8% (active)
[2]
  growth: -60.9% (active)
[3]
  growth: -78.7% (active)
[4]
  growth: -75.8% (active)
[5]
  growth: -80.7% (active)
[6]
  growth: -67.9% (active)
[7]
  growth: -66% (active)
[8]
  growth: -89.5% (active)
[9]
  growth: -87.8% (active)
[10]
  growth: -82.9% (active)
[11]
  growth: -78.9% (active)
[12]
  growth: -84.8% (active)
[13]
  growth: -92.8% (active)
[14]
  growth: -83.9% (active)
[15]
  growth: -93.3% (active)
[16]
  growth: -72.7% (active)
[17]
  growth: -83% (active)
[18]
  growth: -85.3% (active)
[19]
  growth: -76.8% (active)

## CCOC(=O)NC(Cc1ccccc1)c1ccccc1 (centres undefined)
[1]
  growth: 110%
[2]
  growth: 91%
[3]
  growth: 110%
[4]
  growth: 97.8%
[5]
  growth: 112%
[6]
  growth: 111%
[7]
  growth: 106%
[8]
  growth: 98.6%
[9]
  growth: 108%
[10]
  growth: 95.8%
[11]
  growth: 106%
[12]
  growth: 97.5%
[13]
  growth: 100%
[14]
  growth: 99.9%
[15]
  growth: 94.7%
[16]
  growth: 104%
[17]
  growth: 97.5%
[18]
  growth: 94.9%
[19]
  growth: 115%

## Nc1ccccc1NC(=O)c1ccc(CSc2nc(N3CCOCC3)c3cccn3n2)cc1
[1]
  growth: 9.93% (active)
[2]
  growth: 5.46% (active)
[3]
  growth: 30.9%
[4]
  growth: 18.8%
[5]
  growth: -6.46% (active)
[6]
  growth: 4.84% (active)
[7]
  growth: 2.8% (active)
[8]
  growth: 15.2%
[9]
  growth: -3.3% (active)
[10]
  growth: 5.11% (active)
[11]
  growth: 20.1%
[12]
  growth: 0.895% (active)
[13]
  growth: 20.3%
[14]
  growth: 2.15% (active)
[15]
  growth: 23.1%
[16]
  growth: -41.1% (active)
[17]
  growth: -31.9% (active)
[18]
  growth: -38.6% (active)
[19]
  growth: 16.3%

## c1ccc(Sc2ncccn2)nc1
[1]
  growth: 109%
[2]
  growth: 90%
[3]
  growth: 111%
[4]
  growth: 109%
[5]
  growth: 110%
[6]
  growth: 104%
[7]
  growth: 109%
[8]
  growth: 96%
[9]
  growth: 99.2%
[10]
  growth: 99.2%
[11]
  growth: 102%
[12]
  growth: 101%
[13]
  growth: 72.5%
[14]
  growth: 104%
[15]
  growth: 97.9%
[16]
  growth: 102%
[17]
  growth: 93.6%
[18]
  growth: 92.6%
[19]
  growth: 109%

## CN(C)CCCn1c2c(c3cc(-c4cccc(S(N)(=O)=O)c4)ccc3c1=O)C(=O)c1ccccc1-2
[1]
  growth: 67.9%
[2]
  growth: 33.1%
[3]
  growth: 67.1%
[4]
  growth: 94.4%
[5]
  growth: 85.1%
[6]
  growth: 51.6%
[7]
  growth: 50.6%
[8]
  growth: 80.9%
[9]
  growth: 97.4%
[10]
  growth: 62.7%
[11]
  growth: 61.7%
[12]
  growth: -6.96% (active)
[13]
  growth: 59.1%
[14]
  growth: 47.5%
[15]
  growth: 67.3%
[16]
  growth: 85.3%
[17]
  growth: 77.3%
[18]
  growth: 56.3%
[19]
  growth: 113%

## CCOC(=O)c1cnn(-c2nc(-c3ccc(F)cc3)c(C#N)c(N3CCOCC3)n2)c1N
[1]
  growth: 102%
[2]
  growth: 91.8%
[3]
  growth: 107%
[4]
  growth: 107%
[5]
  growth: 122%
[6]
  growth: 98.7%
[7]
  growth: 101%
[8]
  growth: 97.2%
[9]
  growth: 106%
[10]
  growth: 106%
[11]
  growth: 101%
[12]
  growth: 92%
[13]
  growth: 82.2%
[14]
  growth: 95.3%
[15]
  growth: 95.1%
[16]
  growth: 96.6%
[17]
  growth: 90.8%
[18]
  growth: 106%
[19]
  growth: 111%

## COc1ccc(NC(=O)c2sc3nc(C)c(C(C)=O)cc3c2N)cc1
[1]
  growth: 102%
[2]
  growth: 86.2%
[3]
  growth: 115%
[4]
  growth: 102%
[5]
  growth: 105%
[6]
  growth: 102%
[7]
  growth: 97.7%
[8]
  growth: 87.8%
[9]
  growth: 88.7%
[10]
  growth: 100%
[11]
  growth: 91.6%
[12]
  growth: 83.5%
[13]
  growth: 88.3%
[14]
  growth: 95%
[15]
  growth: 92%
[16]
  growth: 93.8%
[17]
  growth: 92.9%
[18]
  growth: 105%
[19]
  growth: 94.1%

## COc1ccc2[nH]c3nc4cnccc4cc3c2c1
[1]
  growth: 101%
[2]
  growth: 111%
[3]
  growth: 108%
[4]
  growth: 109%
[5]
  growth: 123%
[6]
  growth: 106%
[7]
  growth: 114%
[8]
  growth: 102%
[9]
  growth: 122%
[10]
  growth: 102%
[11]
  growth: 97.9%
[12]
  growth: 99.7%
[13]
  growth: 97.5%
[14]
  growth: 98.9%
[15]
  growth: 104%
[16]
  growth: 108%
[17]
  growth: 117%
[18]
  growth: 105%
[19]
  growth: 114%

## Cc1c(O)c(=O)ccn1-c1nc2ccccc2s1
[1]
  growth: 103%
[2]
  growth: 110%
[3]
  growth: 96.6%
[4]
  growth: 93.2%
[5]
  growth: 87.8%
[6]
  growth: 90.6%
[7]
  growth: 105%
[8]
  growth: 102%
[9]
  growth: 90%
[10]
  growth: 84.2%
[11]
  growth: 38.2%
[12]
  growth: 93.8%
[13]
  growth: 95.7%
[14]
  growth: 84.1%
[15]
  growth: 90.4%
[16]
  growth: 96.2%
[17]
  growth: 98.3%
[18]
  growth: 86.7%
[19]
  growth: 107%

## C=C1C(=O)O[C@H]2[C@H]1CC/C(COC(=O)CCCCCCCC(=O)OC/C1=C/CC[C@@]3(C)O[C@H]3[C@H]3OC(=O)C(=C)[C@@H]3CC1)=C\CC[C@@]1(C)O[C@@H]21
[1]
  growth: 27.8%
[2]
  growth: 3.32% (active)
[3]
  growth: -19.7% (active)
[4]
  growth: -10.3% (active)
[5]
  growth: -70.6% (active)
[6]
  growth: 30.9%
[7]
  growth: 86.7%
[8]
  growth: -1.74% (active)
[9]
  growth: 58.2%
[10]
  growth: 8.2% (active)
[11]
  growth: -4.93% (active)
[12]
  growth: -8.08% (active)
[13]
  growth: 68%
[14]
  growth: 32.3%
[15]
  growth: 15.2%
[16]
  growth: 17.5%
[17]
  growth: -10.2% (active)
[18]
  growth: -51.9% (active)
[19]
  growth: 20.7%

## C[C@H]1[C@H](C)CC[C@]2(C(=O)OCCOCCOCC[P+](c3ccccc3)(c3ccccc3)c3ccccc3)CC[C@]3(C)C(=CC[C@@H]4[C@@]5(C)CC[C@H](OC(=O)C(Cl)Cl)C(C)(C)[C@@H]5CC[C@]43C)[C@H]12
[1]
  growth: 26%
[2]
  growth: 0.14% (active)
[3]
  growth: -78.5% (active)
[4]
  growth: -0.496% (active)
[5]
  growth: -29.5% (active)
[6]
  growth: 25.9%
[7]
  growth: -34.8% (active)
[8]
  growth: 9.4% (active)
[9]
  growth: -13.6% (active)
[10]
  growth: 8.99% (active)
[11]
  growth: 17.1%
[12]
  growth: 3.81% (active)
[13]
  growth: 19.7%
[14]
  growth: 11.3%
[15]
  growth: 5.1% (active)
[16]
  growth: -97.7% (active)
[17]
  growth: -23.9% (active)
[18]
  growth: -21.1% (active)
[19]
  growth: 30%

## CCCCn1c(=O)c(/C=C/C(=O)/C=C/c2cc3ccccc3n(CCCC)c2=O)cc2ccccc21
[1]
  growth: -7.95% (active)
[2]
  growth: 3.37% (active)
[3]
  growth: 8.02% (active)
[4]
  growth: -18.8% (active)
[5]
  growth: -89.9% (active)
[6]
  growth: 7.91% (active)
[7]
  growth: 3.65% (active)
[8]
  growth: -7.12% (active)
[9]
  growth: -24% (active)
[10]
  growth: -29.9% (active)
[11]
  growth: 1.62% (active)
[12]
  growth: -88.9% (active)
[20]
  growth: 16.2%
[14]
  growth: -48.3% (active)
[15]
  growth: 1.47% (active)
[16]
  growth: -74.5% (active)
[17]
  growth: -43.8% (active)
[18]
  growth: -80.3% (active)
[19]
  growth: -8.48% (active)

## COc1ccc(-n2cc(-c3ccc(Cl)c(Cl)c3)[nH]c2=O)cc1OC
[1]
  growth: 98.3%
[2]
  growth: 80.2%
[3]
  growth: 80.1%
[4]
  growth: 85.1%
[5]
  growth: 108%
[6]
  growth: 109%
[7]
  growth: 101%
[8]
  growth: 102%
[9]
  growth: 85.7%
[10]
  growth: 104%
[11]
  growth: 93.4%
[12]
  growth: 97.2%
[13]
  growth: 91.8%
[14]
  growth: 91.7%
[15]
  growth: 93.2%
[16]
  growth: 104%
[17]
  growth: 87.5%
[18]
  growth: 96.3%
[19]
  growth: 103%

## COc1ccc(-c2cs/c(=N\N=C\c3ccc(O)cc3O)n2/N=C/c2ccc(O)cc2O)cc1
[1]
  growth: 4.25% (active)
[2]
  growth: -4.98% (active)
[3]
  growth: -22.5% (active)
[4]
  growth: 1.96% (active)
[5]
  growth: -35.6% (active)
[6]
  growth: 4.27% (active)
[7]
  growth: -24.4% (active)
[8]
  growth: -33.1% (active)
[9]
  growth: -3.6% (active)
[10]
  growth: -19% (active)
[11]
  growth: -53.1% (active)
[12]
  growth: -29% (active)
[20]
  growth: 5.62% (active)
[14]
  growth: -35.8% (active)
[15]
  growth: -67.3% (active)
[16]
  growth: -38.6% (active)
[17]
  growth: -36.3% (active)
[18]
  growth: -36% (active)
[19]
  growth: -22.9% (active)

## CCCS(=O)(=O)Nc1ccc(F)c(C(=O)c2c[nH]c3ncc(-c4ccc(OCCCC5CCCCN5)nc4)cc23)c1F (centres undefined)
[1]
  growth: 87.5%
[2]
  growth: 30.1%
[3]
  growth: -25.7% (active)
[4]
  growth: 14.9%
[5]
  growth: 63.9%
[6]
  growth: 68.6%
[7]
  growth: 75.7%
[8]
  growth: 28.4%
[9]
  growth: -17% (active)
[10]
  growth: -17.2% (active)
[11]
  growth: 102%
[12]
  growth: 2.79% (active)
[20]
  growth: 77.5%
[14]
  growth: 61.2%
[15]
  growth: 53%
[16]
  growth: 44.7%
[17]
  growth: -22% (active)
[18]
  growth: 32.8%
[19]
  growth: -1.65% (active)

## CO[C@@]12C=C[C@@]34CCC(=O)N3c3ccccc3[C@@H](O1)C4C2
[1]
  growth: 111%
[2]
  growth: 97.5%
[3]
  growth: 98%
[4]
  growth: 100%
[5]
  growth: 107%
[6]
  growth: 98.4%
[7]
  growth: 109%
[8]
  growth: 102%
[9]
  growth: 101%
[10]
  growth: 99.5%
[11]
  growth: 104%
[12]
  growth: 101%
[20]
  growth: 99.1%
[14]
  growth: 99.7%
[15]
  growth: 100%
[16]
  growth: 104%
[17]
  growth: 94.5%
[18]
  growth: 96.9%
[19]
  growth: 113%
